Results filed as inconclusive are left out. Entries that show only a call come without a potency. Activity calls are given as the source filed them. The call rests on the fitted dose curve; in most records, active means well fitted curve in the direction sought with a large enough effect; inconclusive means small, poorly fitted or top-dose-only effect, or another doubt; inactive means no such curve, though single readings can be large or run the other way.

The assay in a line: Secondary Assay for Inhibitors of Human Cdc-like kinase 4 (Clk4): HEK-293 Cell Viability Assay.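 Further: cytotoxic hits lower the ATP light signal so activity reflects loss of viability.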 The settings on record: HEK-293 viability, ATP luminescence (CellTiter-Glo), 24/48 h; series mostly up to 46.1 µM. As to the method:
NIH Molecular Libraries Probe Production Centers Network [MLPCN] NIH Chemical Genomics Center [NCGC] MLPCN Grant: 1R03MH084827-01 Assay Submitter (PI): Tom Misteli NCGC Assay Overview: Cytotoxicity of the active compounds in the Clk4 screens was assessed using the CellTiter-Glo Luminescent Cell Viability Assay kit (Promega, USA) in the HEK-293 (ATCC) cell line. CellTiter-Glo measures the intracellular ATP present in metabolically active cells using Ultra-Glo as the luciferase to detect ATP levels. In brief, the luciferase in the buffer catalyzes the oxidation of luciferin to oxyluciferin and light which is dependent on ATP. […] Wells treated with various concentrations of cycloheximide (Sigma) and DMSO, and wells with media alone were used as positive and negative controls, respectively. […] [1] http://www.promega.com/tbs/tb288/tb288.pdf
NCGC Assay Protocol Summary: HEK-293 cells were grown in a flask up to 80% confluence. Cells were trypsinized, washed, and resuspended in MEM Eagle + 10% FBS + 1% pen-strep media at a concentration of 120 cells/uL. Five uL/well of cell solution was dispensed into a 1536-well assay plates (Greiner, solid white medium-binding plates) with Aurora Discovery BioRAPTR Flying Reagent Dispenser (FRD; Beckton-Dickenson). Cells were pre-incubated at 37 degree Celsius, 5% CO2 for four hours. Compound and control solutions (23nL) were then transferred to the assay plate using the Kalypsys 1536-pin tool. Assay plates were re- incubated at 37 degree Celsius, 5% CO2. After 24 or 48 hours, five uL of CellTiter Glo detection reagent was added. Luminescence signal was read with Perkin Elmer ViewLux plate reader after 30 min room temperature incubation.
For orientation: Cellular ATP, detected with luciferase, serves as a proxy for viable cell number.
As for `Cc1csc(CNc2ncnc3ccc(-c4cccnc4)cc23)c1`, the Potency entry was “inactive”. Consider `Cc1csc(CNc2ncnc3ccc(-c4cccc(Cl)c4)cc23)c1`, for which the Potency result was “inactive”. As for `Cc1csc(CNc2ncnc3cc(-c4ccc5c(c4)OCO5)ccc23)n1`, the Potency result was “inactive”. As to `Cc1ccsc1CNc1ncnc2ccc(-c3ccc4c(c3)OCO4)cc12`, the Potency entry is “inactive”. In the case of `c1nc(NCC2CCCO2)c2ccc(-c3ccc4c(c3)OCO4)cc2n1` (stereo not given) it was “inactive”; in that of `Cc1nc(CSc2ncnc3ccc(-c4ccc5c(c4)OCO5)cc23)cs1`, “inactive”; in that of `c1cncc(CNc2ncnc3ccc(-c4cccnc4)cc23)c1`, “inactive”. With `Clc1ccccc1-c1ccc2ncnc(NCc3cccnc3)c2c1`, the Potency entry was “inactive”. With `c1nc(NCc2ccoc2)c2cc(-c3ccc4c(c3)OCO4)ccc2n1`, the Potency entry was “inactive”. Regarding `Cn1ccc2cc(-c3ccc4ncnc(NCc5cccnc5)c4c3)ccc21`, the Potency result is “inactive”. `Cc1cccc(CNc2ncnc3ccc(-c4ccoc4)cc23)c1`: the Potency result is “inactive”.

Take `Cn1ccc2cc(-c3ccc4ncnc(NCc5cccs5)c4c3)ccc21`: the Potency entry was “inactive”.

Take `c1coc(-c2ccc3ncnc(NCc4cccs4)c3c2)c1`: the Potency entry is “inactive”.

As for `Fc1cccc(CNc2ncnc3ccc(-c4ccoc4)cc23)c1`, the Potency result was “inactive”. Consider `Cc1ccsc1CN(C)c1ncnc2ccc(-c3ccc([C@@H](C)O)o3)cc12`, for which the Potency result was “inactive”. Regarding `CCN1/C(=C/C(C)=O)Sc2ccc(OC)cc21`, the Potency entry is “inactive”.

In the case of `Cc1cccc(-c2ccc3ncnc(NCc4cc(C)cs4)c3c2)c1`, the Potency entry is “inactive”. For `c1nc(NCCc2cnc[nH]2)c2cc(-c3ccoc3)ccc2n1`, the Potency result is “inactive”. Take `CN(Cc1cncn1C)c1ncnc2ccc(-c3ccc4c(c3)OCO4)cc12`: the Potency entry was “inactive”. Regarding `Cc1nc(CNc2ncnc3ccc(-c4sc(C)nc4C)cc23)cs1`, the Potency entry is “inactive”.

Turning to `Cc1nc(C)c(-c2ccc3ncnc(NCCc4cnc[nH]4)c3c2)s1`, the Potency entry is “inactive”. Turning to `Cc1csc(CNc2ncnc3ccc(-c4ccc5c(c4)OCO5)cc23)c1`, the Potency entry is “inactive”. Consider `CN(C)CCCNc1ncnc2ccc(-c3ccc4c(c3)OCO4)cc12`, for which the Potency result was “inactive”. Turning to `O=Cc1ccc(-c2ccc3ncnc(NCc4cccs4)c3c2)o1`, the Potency result was “inactive”. Take `CN1CCCC1CCNc1ncnc2ccc(-c3ccc4c(c3)OCO4)cc12` (stereo not given): the Potency entry is “inactive”. In the case of `Cc1cccc(CNc2ncnc3ccc(-c4ccc5c(ccn5C)c4)cc23)c1` it was “inactive”; in that of `Cc1csc(CNc2ncnc3ccc(-c4ccc5c(ccn5C)c4)cc23)c1`, “inactive”. In the case of `Cc1ccsc1CN(C)c1ncnc2ccc(-c3ccc(COC(=O)N(C)C)o3)cc12`, the Potency entry was “inactive”.

Take `CCOC(=O)c1ccoc1-c1ccc2ncnc(NCc3ccc(C)o3)c2c1`: the Potency entry is “inactive”.

With `Cc1cccc(CNc2ncnc3ccc(-c4cccc(Cl)c4)cc23)c1`, the Potency entry was “inactive”. In the case of `Cc1ccc(CNc2ncnc3ccc(-c4ccc([C@@H](C)O)o4)cc23)o1` it was “inactive”; in that of `Cc1ccc(CNc2ncnc3ccc(-c4ccc(C(=O)O)o4)cc23)o1`, “inactive”; in that of `c1c[nH]c(CNc2ncnc3ccc(-c4ccoc4)cc23)n1`, “inactive”. The value for `Cn1ccc2cc(-c3ccc4ncnc(NCc5cccc(F)c5)c4c3)ccc21` was “inactive”. In the case of `CCOC(=O)c1ccc(-c2ccc3ncnc(NCc4ncc[nH]4)c3c2)o1`, the Potency result is “inactive”. Regarding `CCOC(=O)c1ccc(-c2ccc3ncnc(NCCc4cnc[nH]4)c3c2)o1`, the Potency result is “inactive”.

With `C#Cc1cccc(Nc2ncnc3cc(OCCOC)c(OCCOC)cc23)c1`, the Potency result was “inactive”. `CCOC(=O)c1ccc(-c2ccc3ncnc(NCc4csc(C)n4)c3c2)o1`: the Potency result was “inactive”. In the case of `Cn1ccc2cc(-c3ccc4ncnc(NCc5ccc6c(c5)OCO6)c4c3)ccc21` it was “inactive”; in that of `Cc1cccc(CNc2ncnc3ccc(-c4cccc(C)c4)cc23)c1`, “inactive”.

For the origin of these results see PubChem BioAssay AID504534 (National Center for Advancing Translational Sciences (NCATS), 2011).
